Source: PubChem BioAssay (EPA / NIEHS)
Values joined by “and” are separate entries in the source; they are usually repeats but may differ in a detail not shown here. Identical values can stand only once. Active and inactive are the calls of the source. The calls were made as follows: active = hit-call score of the fitted dose curve at least 0.9, where 1 is the maximum; inactive = score below 0.9.

Experiment: ATG_TCF_b_cat_CIS: Attagene CIS-FACTORIAL HepG2 Assay for human T-Cell-Factor with beta-catenin (TCF/b-cat) (AID 2282965)
Details: HepG2 TCF/beta-catenin cis-reporter transcription, actives raise or lower the signal
In short: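 Cells of the HepG2 line carry transiently transfected reporter units whose promoters respond to endogenous factors. Twenty-four hours post-dosing, reporter mRNA induction is measured by fluorescent RT-PCR and capillary electrophoresis, with DMSO as baseline.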

outcome, inactive:
CCOC=O
Oc1ccc(Cc2ccccc2O)cc1
O=CC(F)(F)C(F)(F)C(F)(F)C(F)F
CCc1ccccc1O

AC50, active:
CCCCCCCCCCCC[N+](C)(C)CCCCCCCCCCCC 25.4 µM

Experiment: ATG_TAL_CIS: Attagene CIS-FACTORIAL HepG2 Assay for human TAL Basal Promoter (AID 2282966);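 also: background control endpoint measuring basal TAL promoter reporter mRNA not a specific factor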
Details: HepG2 Attagene cis-factorial TAL promoter reporter; actives raise or lower the signal
In short: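 Readout: reporter mRNA, fluorescence by CE. System: HepG2, transient multi-reporter transfection, endogenous TF activity. Exposure: 24 h. Analysis: bidirectional, DMSO-normalized; background control.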

outcome, inactive:
O=C1OC(=O)C(F)(F)C1(F)F
CCCCc1ccc2ccccc2c1S(=O)(=O)O
Oc1c(Cl)cc(Cl)cc1Sc1cc(Cl)cc(Cl)c1O
CCOC(C)=O
CCc1cccc(CC)c1N(COC)C(=O)CS(=O)(=O)O
N=C(N)c1ccc(OCCCCCOc2ccc(C(=N)N)cc2)cc1
CCCCCCCCCCCCCCCC(=O)OC
O=C(O)CN(CCCN(CC(=O)O)CC(=O)O)CC(=O)O
CCC1CO1 (stereo not given)
CC=O
Cc1cc(Cc2cc(C)cc(C(C)(C)C)c2O)c(O)c(C(C)(C)C)c1
O=C(F)C(F)(F)C(F)(F)C(F)(F)C(=O)F
CCOC(OCC)C(=O)c1ccccc1
O=C1c2ccc(O)c(O)c2C(=O)c2c(O)ccc(O)c21
CCc1cccc(CC)c1NC(=O)C(=O)O
OCC(CO)(CBr)CBr
CCOCCOCC
OCC(F)(F)C(F)(F)C(F)(F)C(F)(F)C(F)(F)C(F)(F)C(F)(F)C(F)(F)C(F)(F)C(F)(F)C(F)(F)F

AC50, active:
CCOC(=O)c1nc(C(Cl)(Cl)Cl)n(-c2ccc(Cl)cc2Cl)n1 118 µM
CC(C)c1c(C(=O)Nc2ccccc2)c(-c2ccccc2)c(-c2ccc(F)cc2)n1CC[C@@H](O)C[C@@H](O)CC(=O)O 41.9 µM and 20.2 µM
